Reference: PubChem BioAssay AID1159580 (chemical genetic matrix, 2015)
Where “and” joins values, the source holds several entries; their conditions need not be identical. Equal values may be shown once. In all, about 5,500 compounds went through this assay and about 2,000 (36%) were called active. Not shown: some 18% with an inconclusive outcome. No stated cut-off is given here; in the data, active means normalized growth mostly below about 0.91 (no sharp cut-off); inconclusive means no clear call, values can overlap the other calls; inactive means mostly above about 0.92. This is one part of the list.

Assay: chemical genetic growth profiling, strain panel (AID 1159580);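 further: tested at 20 µM; growth read once vehicle control cultures reached saturation at 30 °C; 1 = growth at the plate median or of vehicle wells; lower values mean less growth of the strain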
Details: growth OD

Measured: normalized growth

C=CCc1ccccc1OCC(O)CNC(C)C (stereo unspecified)
inactive: S. cerevisiae deletion strains, locus YJR066W, strain TOR1, hits give low values 0.924 | S. cerevisiae deletion strains, locus YJR075W, strain HOC1, hits give low values 1.01 and 1 | S. cerevisiae deletion strains, locus YKL009W, strain mrt4, hits give low values 1 | S. cerevisiae deletion strains, locus YKL068W, hits give low values 1.01 | S. cerevisiae deletion strains, locus YKL085W, strain MDH1 (second series), hits give low values 1.01 | S. cerevisiae deletion strains, locus YKL085W, strain MDH1, hits give low values 1.01 | S. cerevisiae deletion strains, locus YKL160W, strain elf1, hits give low values 1 | S. cerevisiae deletion strains, locus YKL190W, strain CNB1, hits give low values 1 | S. cerevisiae deletion strains, locus YKR001C, strain vps1, hits give low values 1.03 | S. cerevisiae deletion strains, locus YKR026C, strain gcn3, hits give low values 0.988 | S. cerevisiae deletion strains, locus YKR091W, strain srl3, hits give low values 0.997 | S. cerevisiae deletion strains, locus YLL001W, strain dnm1, hits give low values 1.01 | S. cerevisiae deletion strains, locus YLL026W, hits give low values 0.991 | S. cerevisiae deletion strains, locus YLL041C, strain sdh2, hits give low values 0.992 | S. cerevisiae deletion strains, locus YLR027C, strain aat2, hits give low values 0.99 | S. cerevisiae deletion strains, locus YLR039C, strain RIC1, hits give low values 1.06 | S. cerevisiae deletion strains, locus YLR058C, strain SHM2, hits give low values 1.01 | S. cerevisiae deletion strains, locus YLR102C, strain apc9, hits give low values 1.01 | S. cerevisiae deletion strains, locus YLR113W, strain HOG1, hits give low values 0.983 | S. cerevisiae deletion strains, locus YLR221C, strain rsa3, hits give low values 0.992 | S. cerevisiae deletion strains, locus YLR258W, strain gsy2, hits give low values 0.99 | S. cerevisiae deletion strains, locus YLR262C, strain YPT6 (second series), hits give low values 1.02 | S. cerevisiae deletion strains, locus YLR262C, strain YPT6, hits give low values 1.06 | S. cerevisiae deletion strains, locus YLR268W, strain sec22, hits give low values 1.03 | S. cerevisiae deletion strains, locus YLR320W, strain mms22, hits give low values 0.994 | S. cerevisiae deletion strains, locus YLR330W, strain CHS5, hits give low values 0.988 | S. cerevisiae deletion strains, locus YLR342W, strain FKS1 (second series), hits give low values 0.974 | S. cerevisiae deletion strains, locus YLR342W, strain FKS1, hits give low values 0.995 | S. cerevisiae deletion strains, locus YLR357W, strain rsc2, hits give low values 0.967 | S. cerevisiae deletion strains, locus YLR370C, strain arc18, hits give low values 1.01 | S. cerevisiae deletion strains, locus YLR371W, strain rom2, hits give low values 1.01 | S. cerevisiae deletion strains, locus YLR384C, strain iki3, hits give low values 0.997 | S. cerevisiae deletion strains, locus YLR418C, strain cdc73, hits give low values 1.04 | S. cerevisiae deletion strains, locus YML016C, strain PPZ1, hits give low values 1 | S. cerevisiae deletion strains, locus YML032C, strain rad52, hits give low values 1.01 | S. cerevisiae deletion strains, locus YML120C, strain ndi1, hits give low values 0.994 | S. cerevisiae deletion strains, locus YML124C, strain tub3, hits give low values 1.01 | S. cerevisiae deletion strains, locus YMR058W, strain fet3, hits give low values 1 | S. cerevisiae deletion strains, locus YMR078C, strain ctf18, hits give low values 1.01 | S. cerevisiae deletion strains, locus YMR125W, strain sto1, hits give low values 0.993 | S. cerevisiae deletion strains, locus YMR129W, hits give low values 1 | S. cerevisiae deletion strains, locus YMR205C, strain PFK2, hits give low values 0.98 | S. cerevisiae deletion strains, locus YMR223W, strain ubp8, hits give low values 1 | S. cerevisiae deletion strains, locus YMR231W, strain pep5, hits give low values 0.995 | S. cerevisiae deletion strains, locus YMR263W, strain SAP30, hits give low values 1.01 | S. cerevisiae deletion strains, locus YMR307W, strain GAS1, hits give low values 1.02 | S. cerevisiae deletion strains, locus YNL067W, strain RPL9B, hits give low values 1.01 | S. cerevisiae deletion strains, locus YNL071W, strain lat1, hits give low values 1 | S. cerevisiae deletion strains, locus YNL128W, strain TEP1, hits give low values 1.01 and 0.998 | S. cerevisiae deletion strains, locus YNL153C, strain GIM3, hits give low values 1 | S. cerevisiae deletion strains, locus YNL175C, strain NOP13, hits give low values 0.973 | S. cerevisiae deletion strains, locus YNL183C, strain NPR1, hits give low values 0.924 | S. cerevisiae deletion strains, locus YNL209W, strain ssb2, hits give low values 1.01 | S. cerevisiae deletion strains, locus YNL224C, strain SQS1, hits give low values 0.972 | S. cerevisiae deletion strains, locus YNL233W, strain BNI4, hits give low values 0.982 | S. cerevisiae deletion strains, locus YNL248C, strain rpa49, hits give low values 1.01 | S. cerevisiae deletion strains, locus YNL250W, strain rad50, hits give low values 1.01 | S. cerevisiae deletion strains, locus YNL271C, strain bni1, hits give low values 1.01 | S. cerevisiae deletion strains, locus YNL298W, strain CLA4, hits give low values 1.02 | S. cerevisiae deletion strains, locus YNL307C, strain MCK1, hits give low values 1.03 | S. cerevisiae deletion strains, locus YNL322C, strain KRE1 (second series), hits give low values 0.991 | S. cerevisiae deletion strains, locus YNL322C, strain KRE1, hits give low values 1 | S. cerevisiae deletion strains, locus YNR049C, strain mso1, hits give low values 0.988 | S. cerevisiae deletion strains, locus YNR052C, strain pop2, hits give low values 1.01 | S. cerevisiae deletion strains, locus YOL006C, strain TOP1, hits give low values 1.05 | S. cerevisiae deletion strains, locus YOL012C, strain htz1 0.911 | S. cerevisiae deletion strains, locus YOL147C, strain pex11, hits give low values 1.01 | S. cerevisiae deletion strains, locus YOR001W, strain rrp6, hits give low values 0.997 | S. cerevisiae deletion strains, locus YOR061W, strain CKA2, hits give low values 1.01 | S. cerevisiae deletion strains, locus YOR069W, strain VPS5, hits give low values 1.01 | S. cerevisiae deletion strains, locus YOR070C, strain gyp1, hits give low values 0.997 | S. cerevisiae deletion strains, locus YOR080W, strain dia2, hits give low values 0.993 | S. cerevisiae deletion strains, locus YOR083W, strain WHI5 (second series), hits give low values 0.978 | S. cerevisiae deletion strains, locus YOR083W, strain WHI5, hits give low values 1.01 | S. cerevisiae deletion strains, locus YOR106W, strain vam3, hits give low values 1.05 | S. cerevisiae deletion strains, locus YOR136W, strain idh2, hits give low values 1 | S. cerevisiae deletion strains, locus YOR144C, strain elg1, hits give low values 1 | S. cerevisiae deletion strains, locus YOR184W, strain ser1, hits give low values 1.03 | S. cerevisiae deletion strains, locus YOR231W, strain MKK1, hits give low values 0.983 | S. cerevisiae deletion strains, locus YOR265W, strain rbl2, hits give low values 1 | S. cerevisiae deletion strains, locus YOR270C, strain vph1, hits give low values 1.07 | S. cerevisiae deletion strains, locus YOR290C, strain snf2, hits give low values 0.923 | S. cerevisiae deletion strains, locus YOR316C, strain cot1, hits give low values 1.01 | S. cerevisiae deletion strains, locus YPL051W, strain arl3, hits give low values 1.01 | S. cerevisiae deletion strains, locus YPL055C, strain LGE1, hits give low values 1 | S. cerevisiae deletion strains, locus YPL078C, strain atp4, hits give low values 1.01 | S. cerevisiae deletion strains, locus YPL106C, strain sse1, hits give low values 0.987 | S. cerevisiae deletion strains, locus YPL240C, strain hsp82, hits give low values 1.01 | S. cerevisiae deletion strains, locus YPL241C, strain CIN2, hits give low values 0.997 | S. cerevisiae deletion strains, locus YPL256C, strain CLN2, hits give low values 0.981 | S. cerevisiae deletion strains, locus YPR119W, strain clb2, hits give low values 1.01 | S. cerevisiae deletion strains, locus YPR141C, strain kar3, hits give low values 1.02 | S. cerevisiae deletion strains, locus YPR163C, strain tif3, hits give low values 1.01 | S. cerevisiae deletion strains, locus YPR167C, strain met16, hits give low values 1.01 | S. cerevisiae deletion strains, strain wtn01, hits give low values 1.01 | S. cerevisiae strains, strain wild type, hits give low values 1
